12-LOX inh: blocks human arachidonate 12S-lipoxygenase | Potency, µM (top dose mostly 108 µM), actives largely listed as inhibitors | hit rate 1.1% among 580,000 | purified 12hLO, xylenol orange hydroperoxide absorbance
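Purified human 12hLO at 150 nM in 25 mM Hepes, 0.01% Triton X-100, pH 7.0, preincubated 15 min at room temperature with compound. Reaction started with 40 uM arachidonic acid, 30 min at room temperature. Hydroperoxide measured by Fe-xylenol orange, 573/405 nm absorbance ratio.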
GLP1R ag: agonists of human GLP-1 receptor | HEK293 GLP-1R CRE-luciferase, luminescence, 4-6 h; cells express a hypersensitive GLP-1R form | P43220 | hit rate 0.007% among 380,000 | Potency, µM (series often up to 45.6 µM), actives largely listed as activators
GLP1R inv ag: inverse agonists of human GLP-1 receptor | P43220 | HEK293 GLP-1R CRE-luciferase, luminescence, 24 h; GLP-1R form is constitutively active | Potency, µM (doses to about 38.3 µM), actives largely listed as inhibitors | hit rate 1.6% among 410,000 | AID 624417; note: nearly all actives have a fitted effect of over 55% in size
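Using stably transfected HEK293 (constitutively active GLP-1R, cAMP-luciferase reporter), compounds were incubated 24 hr and luciferase measured by luminescence.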
GRP78 ERSR act: ER stress response induction in glioma | U87-MG GRP78 promoter luciferase reporter, 16 h | Potency, µM, hits mostly activators | hit rate 0.02% among 420,000 | AID 602332; note: series mostly up to about 76 µM; nearly all actives have a fitted effect of over 35% in size
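Stably transfected U87-MG glioma cells carrying a GRP78-based luciferase sensor; 16 h compound incubation. Luminescence end-point read 10 min after Bright-Glo addition at room temperature.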
GLS inhibitor: inhibitors of human glutaminase (GLS) | O94925 | GLS enzymatic activity, qHTS titration | Potency, µM (doses to about 45.5 µM), hits mostly inhibitors | hit rate 0.21% among 410,000 | AID 624170
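hKGA in 45 mM KH2PO4 (pH 8.2), 0.02% Tween-20 with compound, then 1mM L-Glutamine (stock as added) plus glutamate oxidase/HRP/Amplex red coupling mix. Fluorescence read initially and after 30 min at RT; signal change reflects glutamate formation.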
PTHR1 agonist: agonists of human PTHR1 parathyroid hormone receptor | hit rate 0.075% among 410,000 | Potency, µM (titrated, usually from 115 µM), actives largely listed as activators | AID 743266 | HEK293 GP2 PTHR1 cells, GloSensor cAMP luminescence, 1 h; note: nearly all actives have a fitted effect of over 55% in size
Target sequence (Q03431 whole entry, looked up): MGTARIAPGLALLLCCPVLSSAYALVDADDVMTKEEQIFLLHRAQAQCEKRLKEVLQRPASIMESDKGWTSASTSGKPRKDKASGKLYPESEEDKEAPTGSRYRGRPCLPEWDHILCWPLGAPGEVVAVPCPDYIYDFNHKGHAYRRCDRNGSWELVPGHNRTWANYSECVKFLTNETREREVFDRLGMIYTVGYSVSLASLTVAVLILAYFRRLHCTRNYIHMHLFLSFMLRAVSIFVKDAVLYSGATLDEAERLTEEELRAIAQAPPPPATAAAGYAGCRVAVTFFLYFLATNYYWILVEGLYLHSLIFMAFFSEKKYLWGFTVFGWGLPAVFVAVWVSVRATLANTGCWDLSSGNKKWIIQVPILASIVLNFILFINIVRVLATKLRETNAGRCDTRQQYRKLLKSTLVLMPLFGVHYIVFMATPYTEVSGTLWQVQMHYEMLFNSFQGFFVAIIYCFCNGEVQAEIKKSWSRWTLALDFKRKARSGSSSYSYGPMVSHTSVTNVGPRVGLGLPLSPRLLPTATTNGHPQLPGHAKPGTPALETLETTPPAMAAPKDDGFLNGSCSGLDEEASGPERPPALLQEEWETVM
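HEK-293-derived GP2 cells expressing PTHR1 and a GloSensor cAMP reporter, 3,000/well, plated overnight, given luciferin plus IBMX (each 0.5 mM as added) for 1 h at 37 °C, then compound for 1 h at 37 °C. Luminescence was read after 15 min at room temperature.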
Numbers stand for hits; – = inactive; ? = inconclusive; · = no result shown; ! = repeats disagree; [ ] = another dose, or the depositor's remark. In the library only some 2.3% were active in any assay of this set; here they are far more common. Calls come from the whole dose curve; as a rule, active = well fitted curve in the direction sought with a large enough effect; inconclusive = small, poorly fitted or top-dose-only effect, or another doubt; inactive = no such curve, though single readings can be large; an effect the other way counts as inactive or inconclusive.

SMILES	12-LOX inh	GLP1R ag	GLP1R inv ag	GRP78 ERSR act	GLS inhibitor	PTHR1 agonist
O=C(COc1ccccc1)N1CCC2(CC1)NC(=O)N(c1cccc(F)c1)N2	2.82µM	·	·	·	·	·
CCN(CC)CCNC(=O)Cn1nc(C)n2nc(-c3ccccc3)cc2c1=O	–	·	·	·	·	·
CCOCC(O)CNc1ccccc1 (stereo unspecified)	–	–	–	–	–	–
CNC(=O)c1ccc(Nc2cc(Nc3ccccc3S(=O)(=O)C(C)C)c3cc[nH]c3n2)nc1	0.97µM	·	·	·	·	·
O=C(O)Cn1ccc2cc(OCCc3cccc(-c4cccc(F)c4)c3)cnc21	50µM	·	·	·	·	·
CCOc1cc(CNCCc2ccc(S(N)(=O)=O)cc2)ccc1OCc1ccc(Cl)cc1	?	–	?	–	–	–
CNC(=O)CCn1ncc2cc(OC3CCc4cccc(-c5cccnc5OC)c43)ccc21 (stereo unspecified)	–	·	·	·	·	·
N#Cc1ccc(/C=N/Nc2nc(Nc3ccccc3)nc(N3CCCCC3)n2)cc1	–	·	·	·	·	·
CCOc1ccc(C2CC(c3ccccc3NS(C)(=O)=O)=NN2C(C)=O)cc1 (stereo unspecified)	–	·	·	·	·	·
CCCCn1c(NC(=O)c2ccccc2Cl)c(C#N)c2nc3ccccc3nc21	–	–	5.6µM	–	–	–
CC(C)CC1C(=O)N(Cc2cn(Cc3ccco3)nn2)CCS(=O)(=O)N1Cc1ccc(-c2ccc(Cl)cc2)cc1 (stereo unspecified)	?	–	?	–	–	–
CC(=O)NC1(C)CCN(Cc2ccccc2-c2ccccc2Oc2ccccc2)C1 (stereo unspecified)	35µM	·	·	·	·	·
Cc1ccc(C(=O)N2CCC3(CC2)NC(=O)N(c2ccccc2)N3)cc1F	3.98µM	·	·	·	·	·
COc1cc(NC(=O)CCS(=O)(=O)c2ccc3c(c2)n(C)c(=O)c(=O)n3C)cc(OC)c1	–	–	–	–	–	22µM!
Cc1ccc(C(=O)c2sc(Nc3ccc(F)cc3)nc2N)c(C)c1	?	·	5µM	–	–	–
Cc1cc(C)c2nc(C)cc(Nc3ccc(C(=O)N(C)C)cc3)c2c1	·	–	?	–	–	–
O=C(Nc1nc2ccc(Cl)cc2s1)C1CC1	?	–	?	–	–	–
c1ccc(Nc2ncncc2-c2ccoc2)cc1	18µM	·	·	–	·	·
COc1ccccc1N1CCN(c2nc3ccccc3nc2C(C#N)C(=O)OC(C)C)CC1 (stereo unspecified)	?	–	11µM	–	–	–
Cc1oc2cc(OCCN3CCN(CCO)CC3)ccc2c(=O)c1-c1ccc(Br)cc1	35.5µM	·	·	·	·	·
COc1ccc2ccc(O)c(CN(C)CC(=O)Nc3ccccc3C(F)(F)F)c2c1	7.1µM	–	?	–	–	–
CCCCc1ccc(-c2cc(C(=O)NC3CCCC3)c3cc(Br)ccc3n2)cc1	–	·	·	·	·	·
CC(=O)Nc1ccc(S(=O)(=O)Oc2cccc(/C=C3\SC(N)=NC3=O)c2)cc1	?	–	–[7.66 µM]	–	18µM	–
CS(=O)(=O)c1ccc(NCCc2ccc(S(N)(=O)=O)cc2)c([N+](=O)[O-])c1	–	–	–	–	–	–
COc1cccc(/C=N/N2C(=O)CSC2=S)c1O	35µM	–	–	–	–	–
SMILES	12-LOX inh	GLP1R ag	GLP1R inv ag	GRP78 ERSR act	GLS inhibitor	PTHR1 agonist
CCN(CC)C1=NC(=O)C(CC(=O)Nc2cccc(C(=O)NCCc3ccccc3OC)c2)S1 (stereo unspecified)	1.12µM	·	·	·	·	·
Cc1ccc([C@H]2N[C@]3(CCCN(Cc4ccc(F)cc4)C3=O)[C@H]3C(=O)N(Cc4ccccc4)C(=O)[C@@H]23)cc1	14µM	–	?	–	–	–
CCOC(=O)Nc1ccc(NS(=O)(=O)c2ccc(F)cc2C)cc1	25µM	·	·	·	·	·
O=C(Nc1ccc(CN2CCOCC2)cc1)c1cccc(-c2cc3ccccc3oc2=O)c1	–	–	–	–	–	–
N#CC1=C(N)Oc2cc(O)ccc2C1c1ccccc1 (stereo unspecified)	4.5µM!	–	?	–	–	–
O=C(CSCc1ccccc1)NC1CCSC1=O (stereo unspecified)	?	–	–	–	–	–
CC(=O)Nc1sc(C)c(C)c1C#N	–	·	·	·	·	·
N#Cc1c(C#N)c(SSc2c(C#N)c(C#N)c(N)n2-c2ccccc2)n(-c2ccccc2)c1N	0.35µM	–	–	–	–	–
COc1ccccc1CN1C[C@@H]2C[C@@H](c3ccc(C)cc3)N3CCC[C@@]23C1=O	–	–	?	–	–	–
O=C1c2ccsc2SCCN1Cc1ccc(Cl)cc1	–	–	–	–	–	–
CCc1sc(C(=O)Nc2cccnc2)cc1Br	25µM	–	–	–	–	–
O=C(O)c1cc(-c2ccc(/C=C3\NC(=O)N(c4ccc(Cl)cc4)C3=O)o2)ccc1Cl	?	–	–	–	20µM	–
Cc1cc2nc3s/c(=C/c4ccc(-c5ccccc5C(=O)O)o4)c(=O)n3c2cc1C	?	–	–	–	?	–
Nc1nc(=S)c2[nH]c(=S)[nH]c2[nH]1	7.9µM	–	–	–	?	–
CCOc1ccc(Oc2ccc(Cl)cc2NC(=O)C2=COCCO2)cc1	?	–	10µM	–	–	–
